A selection: hits, their analogues and other compounds. The true share with any hit is near 4%.
TRPM1 prom inh: reduces MITF-dependent TRPM1 promoter luciferase signal. SK-MEL-5 TRPM1 promoter luciferase, 24 h. inhibition, % at 12.5 µM. hit rate 0.83% among 330,000;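 active means mean inhibition across replicates of 60% or more, whatever share of single replicates reaches that level; inconclusive means some that reach 60%, reason not given; inactive means mean inhibition across replicates below 60%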
MITF act: activators of MITF-driven TRPM1 promoter activity in SK-MEL-5 cells | hit rate 0.75% among 300,000 | activation, % at 12.5 µM | AID 588334 | SK-MEL-5 TRPM1-promoter luciferase, 24 h; % of positive control, neutral wells = 0;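 active means mean activation of at least 80% with every replicate also reaching 80%; inconclusive means mean reaches 80% but some replicate falls short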;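 further: 0% = neutral control wells and 100% = parthenolide positive control wells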
Wnt act: Wnt/beta-catenin pathway activation; Wnt/beta-catenin reporter cell assay, activator, plate reader; hit rate 1.2% among 300,000; AID 743398; activation, % at 9.35 µM; in the data active means activation above about 30%, passing the limit was not always enough; inconclusive means no clear call, values can overlap the other calls;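 further: 0% = neutral control wells and 100% = positive control wells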
PAX8 reporter: lowers PAX8-driven luciferase in RMG-I cells; RMG-I TPO-luciferase reporter, SteadyGlo, 24 h; inhibition, % at 12.6 µM; hit rate 1.2% among 360,000;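 active means mean replicate inhibition at least 60% with every replicate also reaching 60%; inconclusive means only one of the two criteria is met; inactive means mean below 60% and not all replicates reaching 60%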;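 further: luciferase light reporting Pax8 driven TPO promoter activity; plate controls were median of neutral control wells for no effect and mitoxantrone controls for full effect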
EWS-Fli block: blocks EWS/Fli oncoprotein-driven transcription. AID 651661. inhibition, % at 12.6 µM. hit rate 0.67% among 350,000. A673 NR0B1-luciferase reporter, viability-normalised;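 active means mean inhibition of at least 50% after viability correction, with every replicate also passing that limit; inconclusive means mean reaches 50% but only one of two replicates passes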;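 further: firefly luciferase signal divided by Alamar Blue viability fluorescence both relative to DMSO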
esBAF inh: SWI/SNF esBAF complex inhibition | mouse ES cells, Bmi1-luciferase knock-in reporter, 24 h; 100% = twice the neutral-well signal | reporter increase, % at 12.5 µM | hit rate 2% among 350,000 | AID 602393; in the data active means activation above about 40%; inconclusive means no clear call, values can overlap the other calls;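 further: 0% = median of the plate's neutral control wells and 100% = double that signal; a rise in the Bmi1 reporter signal indicates esBAF inhibition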
An asterisk follows results filed as active; u = inconclusive; x = no result shown; ! = not active in a repeat.

SMILES	TRPM1 prom inh	MITF act	Wnt act	PAX8 reporter	EWS-Fli block	esBAF inh
COc1ccccc1CN(C)C[C@@H]1OCc2ccccc2-c2c(n(C)c3ccccc23)C(=O)N([C@@H](C)CO)C[C@@H]1C	x	x	x	4	-2	x
O=C(N/N=C/C(Cl)=C/c1ccccc1)c1ccccc1F	-68	67	25	-145	-88	48*
Cc1ccccc1NC(=O)CC(=O)Nc1ccccc1C	10	-11	-2	5	-10	-5
CCCC(=O)N1CCCC(C(=O)c2cccc(OC(C)C)c2)C1 (centres undefined)	-38	x	1	-54	-58	54*
COc1ccc(C2=Nn3c(nnc3-c3ccccc3F)SC2)cc1OC1CCCC1	-2	3	36*	32	-66	11
O=C(Nc1ccccc1)c1cc(C2CCCN(C(=O)C3CC3)C2)on1 (centres undefined)	x	x	-2	-5	50	-63
Cc1ccc(-c2noc(-c3ccccc3F)n2)cc1	-18	12	57*	-65	4	-15
O=[N+]([O-])c1cc(-c2nnc(-c3ccccc3)o2)ccc1Oc1ccc(Cl)cc1	5	-4	10	98*	-51	x
CCOC(=O)COc1ccc2ccccc2c1/C=C/[N+](=O)[O-]	83*	-83	-13	15	22	x
CC(C)CCNC(=O)C(c1ccncc1)N(Cc1cccs1)C(=O)Cn1nnc(-c2ccc(F)cc2)n1 (centres undefined)	76*	-75	u	80*	x	22
CC(=O)c1ccccc1NC(=O)COC(=O)c1c(C)nn(-c2ccccc2)c1C	-33	29	42*	-39	-53	33
COc1ccc(CNc2ccc(-c3ccccc3OC)nn2)cc1	-27	x	x	x	x	34
C[C@@H]1CN([C@@H](C)CO)C(=O)c2cc(NC(=O)C3CCCCC3)ccc2O[C@@H]1CN(C)Cc1ccc(C(F)(F)F)cc1	x	x	x	x	-13	-4
COC(=O)C[C@H]1CC[C@H](NS(=O)(=O)c2ccccc2F)[C@H](CO)O1	x	x	x	0	4	2
CC(C(=O)N1CCCCC1)n1sc2ccccc2c1=O (centres undefined)	-52	53	x	x	x	50*
CCOc1ccc(NC(=O)c2ccc3snnc3c2)cc1	-73	x	6	x	x	54*
O=C(CSc1nnc(-c2ccc(Cl)cc2)o1)N1CCOCC1	-100	97*	10	-138	-106	u
COc1ccc(NC(=O)N2CCCCN3[C@H](C2)[C@H](c2ccc(C#Cc4ccccc4)cc2)[C@@H]3CO)cc1	x	x	x	17	3	x
Cc1cc(C)c2c(=O)n3c(nc2c1)C(Cc1ccc(O)cc1)NC(=O)c1cc2ccccc2cc1-3 (centres undefined)	x	x	-3	72*	27	13
C[C@@H]1CCCCO[C@@H](CN(C)Cc2ccc(C(F)(F)F)cc2)[C@@H](C)CN([C@H](C)CO)C(=O)c2cc(NS(=O)(=O)c3cccs3)ccc2O1	x	x	x	38	-2	-3
Nc1ccc2nc(-c3cccc(-c4nc5ccc(N)cc5[nH]4)c3)[nH]c2c1	14	-12	0	-4	0	x
COc1ccc(/C=C2\Sc3ccc(C(=O)NCCN4CCCCCC4)cc3N(C)C2=O)cc1	63*	-62	-2	-5	11	-21
O=C(O)C[C@H]1C[C@H]2c3cc(NC(=O)c4ccc5c(c4)OCO5)ccc3O[C@H]2[C@H](CO)O1	x	x	x	-9	7	-1
Cn1c(=O)c(C(=O)NCc2ccc(F)cc2)c(O)c2ccccc21	5	-5	2	10	4	3
Cc1ccc(NC(=O)c2nc(S(=O)(=O)Cc3ccccc3)ncc2Cl)cc1	95*	-95	-10	u	61*	-17
SMILES	TRPM1 prom inh	MITF act	Wnt act	PAX8 reporter	EWS-Fli block	esBAF inh
Cc1cccc(N=c2oc3cc(O)ccc3cc2C(N)=O)c1	-36	41	40*	-150	x	58*
CO[C@H]1CN(C)C(=O)c2cc(NS(C)(=O)=O)ccc2OC[C@H](C)N(CC2CCCCC2)C[C@H]1C	x	x	x	x	-1	5
COCCNC(=O)c1cc2c(c(-c3cccc(-c4cccc(OC)c4)c3)n1)[C@H](CCO)N(S(=O)C(C)(C)C)C2 (some centres undefined)	x	x	-4	11	8	-3
CC[C@]1(c2ccccc2OC)ON(c2ccccc2C(F)(F)F)C1=O	x	x	1	84*	23	x
Cc1cc(-n2c(C)cc(C(=O)CCl)c2C)no1	76*	-75	0	-3	28	x
O=C(O)c1cc2c(s1)-c1ccccc1OC2	-14	14	x	x	x	19
C[C@H](CO)N1C[C@H](C)[C@@H](CN(C)C(=O)C2CC2)Oc2ncc(C#Cc3ccccc3F)cc2C1=O	x	x	x	x	-8	2
CC(=O)/C=C1/C(=O)Nc2ccccc21	28	-28	-1	17	28	x
Nc1nn2cc(-c3ccc(Br)cc3)nc2c2ccccc12	-48	55	44*	-52	-84	u
Cc1cc(C(=O)N2CCc3ccccc3C2)no1	-12	14	1	-12	-3	-5
Cc1ccc(C(O)c2ncc(-c3ccc4ccccc4c3)[nH]2)cc1 (centres undefined)	x	x	-2	-117	-64	53*
Nc1nnc(CC(=O)N/N=C/c2ccc(-c3ccc(F)cc3)o2)s1	x	x	4	-9	-16	x
O=C1CCCCC1C(=O)c1cn(-c2ccc(Cl)c(Cl)c2)nn1 (centres undefined)	-56	64	1	-29	-31	63*
N#Cc1cccc(-c2ccc([C@@H]3[C@@H]4CN(S(=O)(=O)c5ccc(-c6ccccc6)cc5)C[C@H]3N4)cc2)c1	x	x	x	41	74*	x
O=C(NCCc1c[nH]c2ccccc12)c1cccnc1	-4	-1	-22	71*	-2	22
CCOC(=O)c1c(C)[nH]c(C(=O)OCc2ccccc2)c1C	-98	92*	43*	-260	x	76*
Cc1ccc(S(=O)(=O)N(C)C[C@@H]2OCCCC[C@@H](C)Oc3ccc(NC(=O)CCC(F)(F)F)cc3C(=O)N([C@@H](C)CO)C[C@H]2C)cc1	x	x	x	6	-11	4
Oc1ccc2ccccc2c1CN1CCCCC1	3	-3	1	21	8	1
COc1ccc(CNc2ccc(-c3ccc(OC)cc3)nn2)cc1	-44	44	x	x	x	45*
Cc1cccc(-c2ccccc2[C@H]2[C@@H](C#N)N(c3ncc(-c4ccccc4)s3)[C@@H]2CO)c1	x	x	x	4	2	x
COc1ccccc1CNC(=O)COC(=O)Cc1c(F)cccc1Cl	2	-1	0	66*	-4	-6
C[C@@H]1CN([C@H](C)CO)C(=O)c2cc(C#CC(C)(C)O)cnc2O[C@@H]1CN(C)C(=O)C1CCOCC1	x	x	x	x	0	3
C[C@H](CO)N1C[C@H](C)[C@H](CN(C)C(=O)CCC(F)(F)F)OCCCC[C@H](C)Oc2ccc(NC(=O)NC3CCCCC3)cc2C1=O	x	x	x	1	1	-1
COc1ccc(C(=Cc2ccccc2[N+](=O)[O-])C(=O)O)cc1	-16	18	49*	-16	-55	14
COc1ccc(NC(=O)Nc2cccc(OC)c2)cc1	-96	96*	u	x	x	37
CC(=O)Nc1ccc(NC(=O)c2ccc3c(c2)CCN3S(C)(=O)=O)cc1	0	2	-1	10	21	-2
Cc1cccc(OCC(=O)Nc2nccs2)c1C	-34	37	37*	-232	x	x

Screening data from PubChem.
